Screening results deposited in PubChem by several laboratories.
GDH-TPI inh: GDH-TPI coupling enzyme inhibitors, primary screen, artefact control for M. tuberculosis FBA inhibitor project, biochemical, absorbance, full deck. GDH-TPI coupled enzyme counterscreen, NADH absorbance. actives 1.2% (n = 360,000). inhibition, % at 4.8 µM;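 note: 0% = DMSO wells and 100% = wells lacking the enzyme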
Vc quorum ag: inducers of Vibrio cholerae quorum light production without autoinducers, primary screen, BH1578 luxS cqsA deficient, single point; V. cholerae BH1578 lux reporter, luminescence, 6 h; activation, % at 18.7 µM; actives 0.16% (n = 350,000); in the data active = activation mostly above about 9.7%, no sharp cut-off
FBA Mtb inh: Mtb FBA enzyme inhibitors, primary screen, biochemical, fluorescence, strain H37Rv. inhibition, % at 1 µM. purified M. tuberculosis FBA, fluorescence read-out. Fructose-bisphosphate aldolase (Mycobacterium tuberculosis (strain ATCC 25618 / H37Rv)), …. actives 2.3% (n = 360,000); in the data active = inhibition above about 27%;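 note: 0% = vehicle and 100% = reference inhibitor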
Target sequence (P9WQA3 whole entry, looked up): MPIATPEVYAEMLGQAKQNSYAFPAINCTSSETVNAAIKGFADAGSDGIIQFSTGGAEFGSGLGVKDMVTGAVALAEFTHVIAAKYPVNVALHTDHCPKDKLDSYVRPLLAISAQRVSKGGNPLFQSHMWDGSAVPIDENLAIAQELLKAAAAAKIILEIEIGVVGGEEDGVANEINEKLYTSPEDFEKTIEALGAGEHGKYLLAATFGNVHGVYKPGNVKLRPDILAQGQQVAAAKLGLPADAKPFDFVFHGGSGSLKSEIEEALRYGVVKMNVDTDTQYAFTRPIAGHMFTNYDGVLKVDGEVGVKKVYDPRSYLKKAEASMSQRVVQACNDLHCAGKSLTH
CCHF vOTU inh: CCHFV vOTU protease inhibitors, primary screen, biochemical, Pep-AMC substrate, fluorescence. actives 0.55% (n = 370,000). inhibition, % at 11.5 µM. Crimean-Congo hemorrhagic fever virus L polyprotein viral ovarian tumor (vOTU) protease …; note: 0% = vehicle wells with enzyme and 100% = no enzyme wells
Starred values were filed as active, the others as inactive; i = inactive; x = no result shown; + = active, no number. Compounds with a hit are over-represented: about 3.9% of the library has one in this group of screens. Cut-off read from the data, not from the text of the source, unless noted: active = inhibition above about 30%; inactive = the rest.

SMILES	GDH-TPI inh	Vc quorum ag	FBA Mtb inh	CCHF vOTU inh
O=C1C(Cl)=C(N2CCN(c3ccccc3[N+](=O)[O-])CC2)C(=O)c2ccccc21	15	0	-7	85*
CCOC(=O)c1sc(NC(=O)CSc2n[nH]c(-c3ccccc3)n2)c(C#N)c1C	33*	-1	7	25
O=C(NCCN1CCc2ccccc2C1)Nc1ccc([N+](=O)[O-])cc1	40*	0	2	4
O=C(O)c1ccc(N/N=C/c2ccc(OC(=O)c3ccccc3Cl)cc2)cc1	41*	i	-1	12
O=c1cc(-c2ccc(O)cc2)oc2c(O)c(O)c(O)c(O)c12	37*	0	5	11
CN(C)c1oc(-c2cccs2)nc1C#N	30	1	+	-231
CCC(C(=O)NCCCN(CC)Cc1ccccc1)n1nc(C)c2sc3ccccc3c2c1=O (stereo not drawn)	7	0	4	15
CCN1CCN(C(C(=O)NC2CCCCC2)c2ccc(Cl)cc2)CC1 (stereo not drawn)	0	3	1	-5
CC(=O)c1ccc(N2CCN(S(=O)(=O)c3cn(C)cn3)CC2)cc1	37*	-2	3	14
CC1(C)CC(=O)C(C=Nc2ccccc2C(=O)O)=C(O)C1	42*	i	13	-12
Cc1cc(-c2ccccc2)nc(N/N=C/c2ccco2)n1	16	-2	-1	15
Cc1ccccc1C(=O)Nc1cccc(C(=O)N/N=C/c2ccc3c(c2)OCO3)c1	32*	-4	-3	22
CC1(C)Cc2c(sc(/N=C/N3CCCCC3)c2C#N)C(C)(C)N1	31*	i	-6	14
Cn1c(-c2ccc[nH]c2=O)nc2cc(Cl)ccc21	2	2	137*	-51
COCC(=O)N(C)C[C@H]1N[C@@](Cc2ccccc2)(C(=O)OC)[C@H]2C(=O)N(Cc3ccccc3)C(=O)[C@@H]12	0	2	4	-5
Cc1ccc(S(=O)(=O)Oc2cccc(/C=N/Nc3ccc(C(=O)O)cc3)c2)cc1	31*	0	3	12
O=C(NCCCN1CCOCC1)c1cc2c(s1)-c1ccccc1OC2	35*	i	+	-399
Cc1noc(C)c1-c1ccc(C(=O)NCC(C)C)c2occc12	-6	0	0	3
Cc1ccc(NC(=O)C2CCCN(S(=O)(=O)c3c(C)noc3/C=C/N(C)C)C2)c(C)c1 (stereo not drawn)	36*	i	-2	-4
c1csc(-c2nnc(Cc3cccc4ccccc34)o2)c1	12	-1	-1	-4
OCCCNc1nc(-c2ccccc2)c2cc(Br)ccc2n1	0	0	13	-38
CC1(CC(=O)N/N=C/c2ccc(-c3ccc(Cl)cc3)o2)OCCO1	55*	-2	0	4
Cc1cc(C=O)c(O)cc1O	52*	1	-5	15
Cc1cccc(NC(=O)c2cc3ccccc3c(=O)o2)n1	3	-4	2	-2
CNc1nc2sc3c(c2c(=O)n1C)CC(C)(C)SC3	8	x	185*	-174
SMILES	GDH-TPI inh	Vc quorum ag	FBA Mtb inh	CCHF vOTU inh
O=C(Cn1ccc2ccccc2c1=O)N1CCN(Cc2ccc3c(c2)OCO3)CC1	4	-1	1	9
CC(C)CCNC(=O)c1cc2c(s1)-c1ccccc1S(=O)(=O)C2	32*	0	15	-4
CC(=O)OCc1nc2sc3c(c2c(=O)[nH]1)CCCC3	3	0	2	-2
CCn1c(SCC(=O)NC2CCCc3ccccc32)nnc1-c1cccs1 (stereo not drawn)	10	0	-2	3
CN(C(=O)CCc1cn(C)c2ccccc12)c1ccc(Oc2cccnc2)cc1	x	x	x	-4
CC(=O)C[C@H](O)CC(=O)[C@H]1OC(=O)[C@H](C)C/C=C\Cc2ccccc21	0	i	-3	-2
Cc1nn(-c2ccccc2)c2sc(C(=O)NC3CCCCC3)cc12	17	-5	13	4
Cc1cc2c(cc1S(=O)(=O)Nc1cccc(C)c1C)n(C)c(=O)c(=O)n2C	7	0	3	-3
CC(C)(C)C(=O)CSc1nc(N)cc(=O)[nH]1	35*	0	2	-9
C[N+](C)(C)CCCN(Cc1ccc2c(c1)OCO2)C(=O)NC1CCCCC1	-3	0	-4	-13
c1ccc2c(c1)CCCN2c1nc2ccccc2n2cnnc12	36*	0	2	8
CNc1cncc(-c2ccc(OCCCN(C)C)nc2)n1	14	i	+	-318
Cc1cccn2cc(-c3ccc(S(=O)(=O)N4CCOCC4)cc3)nc12	18	i	187*	-104
COc1ccc(CCNC(=O)c2cc3c(=O)n4ccccc4nc3n(C3CCCCC3)c2=N)cc1	0	-2	16	-9
COC(=O)Cc1c(C)c2ccc(OC(=O)c3ccco3)cc2oc1=O	17	i	+	-187
Cc1[nH]c2ccc(C(=O)NC3CCCC3)cc2c1C	9	i	4	7
CCCC1=Nc2cc(C(=O)N3CCC(C(N)=O)CC3)ccc2Sc2ccccc21	4	0	0	6
C=CCn1c(COc2ccccc2)nnc1SCC(=O)c1ccc(OC)cc1	x	x	x	11
Cc1ccc(NC(=O)CSCc2cc(=O)n3cc(C)sc3n2)c(C)c1	7	0	-5	-6
COc1ccc(/C=C(/NC(=O)c2ccccc2)C(=O)N/N=C/c2ccncc2)cc1	35*	i	2	-2
CC(=O)c1ccc(N2CCN(C(=S)Nc3cccc(F)c3)CC2)cc1	35*	0	3	6
CN(C)c1ccc(/C=N/NC(=O)c2ccc3c(c2)OCO3)cc1	42*	-8	5	21
COc1cc(C)c(C2NC(=O)c3ccccc3N2)cc1C (stereo not drawn)	10	i	22	-13
COc1ccc(/C=N/NC(=S)NC2CCS(=O)(=O)C2)cc1OC (stereo not drawn)	41*	i	-3	4
COc1ccc(S(=O)(=O)N(C)C[C@H]2Oc3ccc(NC(=O)Nc4c(C)noc4C)cc3C(=O)N([C@H](C)CO)C[C@@H]2C)cc1	2	i	0	12
SMILES	GDH-TPI inh	Vc quorum ag	FBA Mtb inh	CCHF vOTU inh
Oc1ccccc1C1=Nc2ncnn2C(c2ccccc2)C1 (stereo not drawn)	35*	-2	3	-1
C=CCOc1c2ccc(C(=O)NC3CCCc4ccccc43)cc2nn1C (stereo not drawn)	5	-1	15	-29
C=C(C)Cn1c2ccc(NC(=O)NCCc3ccccc3)cc2c(=O)n1C	-4	0	170*	-205
CCOc1ccc(C(=O)NC(C(=O)NCC2CCCO2)C(C)C)cc1 (stereo not drawn)	1	0	0	-2
COc1cc(OCc2ccccc2)c2c(CCC(=O)O)cc(=O)oc2c1	22	-1	+	-288
CCn1c(-c2ccc(N(C)C)cc2)nc2ccccc21	17	i	+	-67
